Source: PubChem (National Center for Advancing Translational Sciences (NCATS))
This is a sample that favours compounds with a hit; in the whole collection about 0.43% have one here.
N370S GC mod = inhibits or activates N370S mutant glucocerebrosidase; N370S GC spleen homogenate, 4MU-glucoside fluorescence; Potency, µM (top dose mostly 59.4 µM), without a hit: at the highest dose activity change, negative = inhibition, hits mostly inhibitors; 0.092% of 330,000 active; AID 2101;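 note: potency is the fitted concentration of half-maximal effect; 0% = full enzyme activity and -100% = no enzyme basal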
GLA inh pH 4.5 = blocks human alpha-galactosidase A at pH 4.5. P06280. purified enzyme, 4-MU-alpha-Gal fluorescence, pH 4.5. activity change, negative = inhibition, % at 105 µM. 230,000 tested, under 10 active;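 note: 0% = full activity with enzyme and -100% = basal without enzyme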
Target sequence (P06280 whole entry, looked up): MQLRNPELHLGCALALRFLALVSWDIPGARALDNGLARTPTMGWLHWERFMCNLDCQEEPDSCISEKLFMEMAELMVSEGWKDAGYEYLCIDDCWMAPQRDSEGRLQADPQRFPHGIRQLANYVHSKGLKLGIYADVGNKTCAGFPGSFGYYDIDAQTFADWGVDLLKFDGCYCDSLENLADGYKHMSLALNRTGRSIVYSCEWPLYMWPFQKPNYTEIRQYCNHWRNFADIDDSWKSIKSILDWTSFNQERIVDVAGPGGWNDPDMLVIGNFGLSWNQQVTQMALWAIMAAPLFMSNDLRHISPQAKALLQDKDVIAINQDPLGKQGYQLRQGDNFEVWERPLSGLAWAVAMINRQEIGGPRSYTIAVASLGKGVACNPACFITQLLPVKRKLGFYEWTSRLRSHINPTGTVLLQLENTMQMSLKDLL
GLA spleen mod = inhibits or activates alpha-galactosidase in human spleen homogenate; AID 2107; 0.008% of 240,000 active; P06280; human spleen homogenate, 4MU-alpha-Gal fluorescence, 40 min; Potency, µM (series often up to 80 µM), inactives show top-dose activity change, negative = inhibition, usual class: inhibitors;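 note: potency is the fitted concentration of half-maximal effect; 0% = enzyme with vehicle and -100% = no enzyme basal signal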
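Human spleen homogenate (1 ug) as enzyme source, 4-methylumbelliferyl-alpha-D-galactopyranoside 1 mM final, citrate/phosphate pH 5.0 with 0.01% Tween-20. Compounds 40 min at 37C, NaOH/glycine stop; fluorescence Ex 365/Em 440, Hill-fit AC50.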
aGlu spleen mod = inhibits or activates alpha-glucosidase in human spleen homogenate; P10253; human spleen homogenate, 4-MU-alpha-glucoside fluorescence; Potency, µM (series often up to 79.9 µM), for the others: at the highest dose activity change, negative = inhibition, usual class: inhibitors; 0.006% of 240,000 active;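 note: potency is the fitted concentration of half-maximal effect; 0% = enzyme with vehicle and -100% = no enzyme basal signal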
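Human spleen homogenate (1 ug) incubated with compounds and 1 mM 4-methylumbelliferyl-alpha-D-glucopyranoside in pH 5.0 citrate/phosphate buffer, 37 C, 40 min. Stopped at pH 10; 4-MU fluorescence (Ex 365/Em 440 nm); AC50 by Hill fit.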
GAA inhib = blocks human lysosomal alpha-glucosidase; P10253; purified human GAA, 4-MU-alpha-glucoside fluorescence; Potency, µM (titrated, usually from 76.9 µM), for inactives: at the top dose activity change, negative = inhibition, hits mostly inhibitors; 0.005% of 200,000 active; AID 1466;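 note: potency is the fitted concentration of half-maximal effect; plate controls were uninhibited enzyme wells for no effect and no-enzyme background for full effect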
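Human alpha-glucosidase, 4 nM, pre-mixed with test compounds before 400 uM 4-methylumbelliferyl substrate; 20 min room temperature at pH 5.0. Fluorescence read after pH 10 stop; AC50 values from Hill-equation fits.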
GAA glycogen = alters human alpha-glucosidase cleavage of glycogen. recombinant GAA, glycogen substrate, Amplex Red glucose oxidase fluorescence. 0.38% of 300,000 active. P10253. Potency, µM (doses to about 76.4 µM), for inactives: at the top dose activity change, negative = inhibition, usual class: inhibitors. AID 2100;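 note: potency is the fitted concentration of half-maximal effect; 0% = full enzyme reaction and -100% = no-enzyme basal signal; the screen sought inhibitors and activators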
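Recombinant enzyme (4 nM final) with compounds titrated up to 77 uM and bovine liver glycogen (30 ug) in citrate pH 5.0, 0.01% Tween-20, 37 C 40 min. Released glucose detected by Amplex Red/glucose oxidase (Ex 573/Em 610); AC50 from Hill fits.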
Starred values were filed as active, the others as inactive; ? = inconclusive; nt = not tested or not shown; [ ] = remark or other dose. Calls come from the whole dose curve; as a rule, active = well fitted curve in the direction sought with a large enough effect; inconclusive = small, poorly fitted or top-dose-only effect, or another doubt; inactive = no such curve, though single readings can be large; an effect the other way counts as inactive or inconclusive.

SMILES	N370S GC mod	GLA inh pH 4.5	GLA spleen mod	aGlu spleen mod	GAA inhib	GAA glycogen
OCC1CCCN(C(=S)Nc2ccc(Nc3ccccc3)cc2)C1 (stereo not given)	-6%	3	2%	-8%	-12%	25µM*
C/C(CC(=O)Nc1cc(Cl)ccc1Cl)=N\NC(N)=S	-2%	1	-12%	-5%	1%	9.9µM*
O=C1CCC=C1[C@@H](O)CCc1ccccc1	0%[12.8 µM]	nt	5%[17.5 µM]	-4%[17.4 µM]	nt	nt
Cc1c(NC(=O)CN2CCN(c3ccc(O)cc3)CC2)c(=O)n(-c2ccccc2)n1C	-3%	-19	0%	6%	2%	4µM*
c1cncc(CNc2ccc3c(c2)OCO3)c1	nt	7	4%	-2%	-4%	18µM*
Cc1nn(-c2ccccc2)c2[nH]c(=O)c(CNc3ccc(N4CCOCC4)cc3)cc12	-8%	3	3%	-5%	5%	20µM*
O=C(CN1C(=O)c2ccccc2S1(=O)=O)c1ccc(F)c(F)c1	-2%	nt	nt	nt	nt	nt
O=C(O)c1cc2c(ccc3ccccc32)o1	?	6	40µM*	-12%	-2%	28%
COc1cc(C2C3=C(CCCC3=O)Nc3[nH]n(-c4ccccc4)c(=O)c32)ccc1O (stereo not given)	-11%	-20	?	-12%	3%	28µM*
COC(=O)N[C@@H](CCc1ccccc1)[C@]1(C(=O)OC)CCCC1=O	-1%	3	10%	1%	nt	nt
C=CCC(C)(O)/C=C/c1ccccc1 (stereo not given)	-17%	-3	6%	-5%	nt	nt
Cc1ccccc1/C=N/Nc1nc2ccccc2[nH]1	-14%	0	-7%	-7%	-8%	?
Cc1ccn2c(Nc3ccc(C(C)C)cc3)c(-c3cccnc3)nc2c1	nt	nt	nt	nt	nt	16µM*
CCc1ccc(CNc2ccc(N3CCN(C(C)=O)CC3)cc2)cc1	-14%	1	1%	0%	-1%	?
Cn1c(-c2ccc3c(c2)OCO3)cnc1NCc1cccc(Cl)c1	12%	2	-8%	-7%	-3%	18µM*
COC(=O)/C(=N/Nc1ccccc1OC)N1CCCc2ccccc21	17%	-5	-2%	-1%	nt	-24%
COC(=O)Cn1cnc2c(nnn2-c2ccc(F)cc2)c1=O	4%	nt	nt	nt	nt	15%[76.3 µM]
Oc1ccccc1Nc1nc(NCc2ccco2)c2ccccc2n1	?	-11	3%	-11%	nt	11µM*
COc1ccc2[nH]c(C(=O)O)c(NS(=O)(=O)c3ccc(OC)c(OC)c3)c2c1	-3%	-3	-3%	-6%	4%	4µM*
CCCCCCCCCCOc1cc(OCCCCCCCCCC)cc(N(CC(=O)O)CC(=O)O)c1	-11%	nt	-4%	2%	nt	nt
O=C(O)c1cc(-c2ccc(/C=N/Nc3ccc(Cl)cc3)o2)ccc1Cl	1%	5	-16%	-12%	3%	28µM*
CC(C)C[C@H](NC(=O)[C@H](Cc1cnc[nH]1)NC(=O)[C@@H](N)Cc1cnc[nH]1)C(=O)NCC(=O)NCC(=O)N[C@@H](C)C(=O)N[C@@H](CCCCN)C(=O)N[C@@H](CCC(N)=O)C(=O)N[C@@H](C)C(=O)NCC(=O)N[C@@H](CC(=O)O)C(=O)N[C@H](C(=O)O)C(C)C	-8%	nt	-9%	-2%	nt	nt
O=c1cc(CSc2ccc(Cl)cc2)[nH]c2[nH]n(-c3ccccc3)c(=O)c12	-3%	-8	0%	-14%	nt	?
COC(=O)[C@H](Cc1ccccc1)NC(=O)[C@@H](C)CO	14%[12.8 µM]	nt	-3%[17.5 µM]	-1%[17.4 µM]	nt	nt
COc1cc(-c2nc3cnccn3c2Nc2ccc3c(c2)OCCO3)ccc1O	-11%	-3	-2%	-6%	-8%	7µM*
SMILES	N370S GC mod	GLA inh pH 4.5	GLA spleen mod	aGlu spleen mod	GAA inhib	GAA glycogen
CCOC(=O)C1=C[C@@H](C(=O)OCC)[C@@H]2C3=C(C(=O)C2(C)C)[C@H](c2ccccc2)[C@@H]2C(=O)N(c4ccccc4)C(=O)[C@@H]2[C@@H]3C1	4%	nt	-6%	-14%	nt	nt
Cc1nn(C(=O)N(C)C)c(C)c1CN1C(=O)c2ccccc2C1=O	-6%	nt	nt	nt	nt	0%[76.3 µM]
Cc1ccc(-n2c3c(c(=O)[nH]c2=O)C(NC(=O)c2ccccc2F)(C(F)(F)F)C(=O)N3)cc1C (stereo not given)	nt	nt	nt	nt	nt	12%[76.3 µM]
COc1cc(SC)ccc1C(=O)N1CCN(c2ccccc2)CC1	-3%	0	4%	-3%	13%	-12%
O=C(Cc1ccccc1)NNc1ccc2ccccc2c1	4%	-4	-1%	0%	-3%	25µM*
O=c1c2ccccc2[nH]c2ccc(O)cc12	-7%	nt	nt	nt	nt	20µM*
Oc1[nH]c2ccccc2c1C=Nc1ccc2c(c1)OCCO2	-12%	-7	-10%	-10%	-3%	32µM*
C[C@@H](O)C(N)C(=O)O (stereo not given in full)	-3%	nt	0%	2%	nt	nt
O=C(NNc1nc2cc3c(cc2s1)OCCO3)c1ccc(F)cc1	-3%	-5	-5%	2%	-7%	24%
O=C(NCCN1CCOCC1)c1ccc(/C=C2\Sc3ccccc3N(Cc3ccccc3F)C2=O)cc1	1µM*	nt	nt	nt	nt	2%[76.3 µM]
N/C(=N\OC(=O)c1ccccc1)c1ccn[nH]1	-2%	nt	nt	nt	nt	nt
COc1ccc(-c2cnnc(N/N=C/c3ccc(O)c(O)c3)n2)cc1	-13%	-7	-5%	-9%	-2%	11µM*
CNC(=S)NNc1nc(N2CCOCC2)nc(N2CCOCC2)n1	0%	-24	-1%	7%	-5%	7.9µM*
Cc1c(NC(=O)c2cccc3c(Cl)cccc23)cccc1-c1nc2ccccc2o1	nt	nt	nt	nt	nt	-9%[76.3 µM]
NC(N)=N/N=C/c1ccc(OCc2ccccc2Cl)cc1	22µM*	-6	1%	0%	2%	-2%
Cc1cc(C)c(-c2cc([C@H](C)O/N=C3/[C@H]4OC4[C@@H](O)[C@H]4[C@H]3CCn3c(=O)n(-c5ccccc5)c(=O)n34)on2)c(C)c1 (stereo not given in full)	4%[12.8 µM]	nt	22%[17.5 µM]	1%[17.4 µM]	nt	nt
COc1cc(-c2oc3cc(O)cc(O)c3c(=O)c2O[C@@H]2O[C@H](CO)[C@@H](O)[C@H](O)[C@H]2O)ccc1O	-4%	nt	3%	-1%	nt	nt
COc1ccc(-c2nc3c(c4c2C[C@H](c2ccccc2)OC4)CN(S(=O)(=O)c2ccc(C#N)cc2)CC3)c(C)c1	-18%[12.8 µM]	0	6%[17.5 µM]	3%[17.4 µM]	nt	nt
O=C1c2c(O)cc(O)cc2O[C@H](c2ccc(O)c(O)c2)[C@@H]1O	-19%	6	-12%	-4%	-6%[15.4 µM]	3.2µM*
Cn1c(CNc2ccccc2O)nc2ccccc21	11%	-1	-6%	-6%	4%[15.4 µM]	14µM*
Cc1ccccc1S(=O)(=O)Cc1ccc(C(=O)NCc2ccccc2Cl)o1	nt	nt	nt	nt	nt	-1%[76.3 µM]
O=C(CSc1ccc(Cl)cc1)N/N=C/c1ccc([N+](=O)[O-])o1	?	nt	nt	nt	nt	-14%
